Among all 330,000 compounds or so, about 4,900 (1.5%) were called active.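 How the source made its calls: active means inhibition above the mean inhibition across the screen plus 3 SD (cut at about 25% in these data); inactive means the rest.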 The list comes from a sample in which actives are over-represented; it also holds similar structures and randomly drawn compounds.

The experiment deals with Platelet-activating factor acetylhydrolase (Homo sapiens) (UniProt Q13093). In words: inhibition of plasma PAF acetylhydrolase – biochemical, fluorescence polarization, human, primary screen (AID 463082).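 Further: inhibitors block binding of the rhodamine activity-based probe so polarization drops; 0% = enzyme with DMSO and 100% = wells lacking pPAFAH.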 The conditions noted are these: recombinant pPAFAH, FP-rhodamine probe fluorescence polarization; at 3.39 µM; active compounds read high. For orientation: Polarisation of emitted light reports the rotation of a fluorescent probe.
Platelet-activating factor acetylhydrolase (Homo sapiens), sequence (Q13093 whole entry, looked up): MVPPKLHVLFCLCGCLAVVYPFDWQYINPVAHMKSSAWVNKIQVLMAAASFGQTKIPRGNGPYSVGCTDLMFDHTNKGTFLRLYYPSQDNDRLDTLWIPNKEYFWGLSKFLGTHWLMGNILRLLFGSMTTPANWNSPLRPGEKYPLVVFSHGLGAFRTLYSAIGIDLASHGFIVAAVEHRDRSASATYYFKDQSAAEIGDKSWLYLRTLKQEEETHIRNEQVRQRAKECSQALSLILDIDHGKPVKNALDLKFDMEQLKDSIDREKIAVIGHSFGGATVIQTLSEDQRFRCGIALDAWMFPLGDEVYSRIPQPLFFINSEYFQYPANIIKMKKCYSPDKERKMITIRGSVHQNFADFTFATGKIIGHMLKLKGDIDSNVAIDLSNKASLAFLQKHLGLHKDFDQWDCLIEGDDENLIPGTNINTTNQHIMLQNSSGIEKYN
Regarding `C/C=C(/C)C(=O)O[C@@H]1c2cc3c(c4c2[C@@]2(CO4)C(=O)C(OC)=C(OC)C=C2C[C@@H](C)[C@H]1C)OCO3`, the inhibition was -0.41% (inactive). As to `COc1ccc(/C=C2/S/C(=N/N=C3\CC4CCC3(C)C4(C)C)NC2=O)cc1` (stereo not drawn), the inhibition was 5.69% (inactive).

In the case of `Cc1ccc(-n2c(C)cc(/C=C(\C#N)C(=O)NCC3CCCO3)c2C)cc1` (stereo not drawn), the inhibition was 68.5% (active). For `C=CCC[C@H](Cc1ccc(F)cc1)C(=O)OC[C@@H](NC(=O)[C@@H](CC=C)CC(=O)N[C@H](CO)Cc1ccccc1)C(C)(C)C` the value was 4.14% (inactive); for `COc1ccc(/C=C2\SC(=S)N(CCC(=O)Nc3cccc(C(=O)O)c3)C2=O)cc1OC`, -14.2% (inactive).

For `CCC(C(=O)OCC(=O)Nc1ccc(C(=O)Nc2ccc(OC)cc2)cc1)c1ccccc1` (stereo not drawn), the inhibition was 2.28% (inactive). Regarding `Cc1ccccc1CS(=O)(=O)CC1(O)CCN(C(=O)c2cccc(C(F)(F)F)c2)CC1`, the inhibition is -7.07% (inactive). For `COc1ccccc1OCCC(=O)OCC(=O)NC(=O)NC(C)(C)C` the value was 2.65% (inactive); for `COc1ccccc1C(CNC(=O)c1cccc(S(=O)(=O)Nc2ccc(F)cc2)c1)N(C)C` (stereo not drawn), 28.3% (active). `CC(=O)N1CCN(C(=O)C2(NC(=O)Nc3ccc(C)cc3)CCCCC2)CC1`: the inhibition was -3.87% (inactive). Regarding `CC(=O)c1ccc(-c2nnc(CCC(=O)N(C)Cc3cnc4ccccn34)o2)s1`, the inhibition was 3.22% (inactive).

Turning to `CCC1CCCCN1C(=S)NC(=O)c1ccco1` (stereo not drawn), the inhibition is -4.39% (inactive). As for `Cc1ccc(NC(=O)CSc2nc(CSc3ccc(C)cc3)cc(=O)[nH]2)cc1`, the inhibition was 17.3% (inactive).

Regarding `Oc1c(Cl)cc(Cl)c(Cl)c1Cc1c(O)c(Cl)cc(Cl)c1Cl`, the inhibition is 68.2% (active). As for `O=C1C(=O)N(CCCO)C(c2ccccc2)/C1=C(\O)c1ccc(Br)cc1` (stereo not drawn), the figure is 2.67% (inactive). As for `Cc1cccc(C)c1Nc1nnc(SCC(=O)NCCCN2CCCC2=O)s1`, the figure is 1.62% (inactive); as for `COc1cc(C2C(C#N)=C(N)Oc3n[nH]c(-c4ccccn4)c32)cc(OC)c1OC` (stereo not drawn), 2.74% (inactive); as for `COc1cccc(/C=N/NC(=O)c2[nH]nc3c2CCc2ccccc2-3)c1O`, 43.7% (active).

Consider `C=CCn1c(=S)[nH]c2scc(-c3ccco3)c2c1=O`, for which the inhibition is 42.6% (active). Regarding `Cc1ccc(S(=O)(=O)N2CCCCC2)cc1NC(=O)[C@@H]1CCCN1C(=O)c1cccs1`, the inhibition was 4.96% (inactive). Consider `O=C(O)c1ccc(N/N=C/c2cn(-c3ccccc3)nc2-c2cccs2)cc1`, for which the inhibition was 34% (active). For `COc1ccc(S(=O)(=O)N2CCN(C)CC2)c(C)c1` the value was -1.79% (inactive). As to `COc1ccc(S(=O)(=O)NCC(c2ccco2)N2CCOCC2)cc1` (stereo not drawn), the inhibition was -0.61% (inactive).

As to `COc1cc2c(C(=O)O)c(C)n(C)c2c2ccccc12`, the inhibition is 8.22% (inactive). As to `Cc1cccc(COc2ccccc2/C=N/Nc2ccc([N+](=O)[O-])cc2)c1`, the inhibition was 18% (inactive). In the case of `O=C(N=C1SC2CS(=O)(=O)CC2N1c1ccccc1)c1ccccc1` (stereo not drawn), the inhibition was -2.21% (inactive). In the case of `O=C(Nc1nnc(SCc2ccccc2Cl)s1)c1cccc([N+](=O)[O-])c1`, the inhibition is 22.8% (inactive). For `CN(C(=O)CC1C(=O)NCCN1Cc1ccc(F)cc1Cl)C1CCCCC1` (stereo not drawn) the value was -3% (inactive); for `CC(C)N1CCC(=NNc2ccc([N+](=O)[O-])cc2S(=O)(=O)N2CCOCC2)CC1`, 5.77% (inactive); for `C=C(C)COc1ccc(-c2n[nH]c(C)c2-c2ccccc2OC)c(O)c1`, 26.2% (active). As for `Cc1ccc2cc(/C=N/NC(=O)[C@@H]3CCCN3)c(Cl)nc2c1`, the figure is 3.82% (inactive); as for `CC(=O)c1ccc(S(=O)(=O)NCCC(=O)N2CCN(c3ccccn3)CC2)cc1`, -1.99% (inactive). For the compound `CC1CCC(NC(=O)C2c3ccccc3C(=O)N2Cc2ccc3c(c2)OCO3)CC1` (stereo not drawn), the inhibition was -0.02% (inactive). With `O=C(CN1C(=O)NC2(CCCCC2)C1=O)N1CCN(C(=O)c2cccs2)CC1`, the inhibition is 2.46% (inactive). As for `CCOC(=O)C1C(=O)OC2(CCCC2)C1C(=O)OCC` (stereo not drawn), the figure is -0.69% (inactive); as for `CCOC(=O)c1c(C)oc2cc(Br)c(OCC(N)=O)cc12`, -0.28% (inactive). As for `Cc1cc(C)cc(NC(=O)NCc2ccccn2)c1`, the figure is 1.23% (inactive).

Regarding `O=C(CC1C(=O)NCCN1CC(c1ccccc1)c1ccccc1)NCCc1cn[nH]c1` (stereo not drawn), the inhibition is 7.44% (inactive). Turning to `CONc1nc2nonc2nc1NOC`, the inhibition was 4.61% (inactive). Consider `COc1nc(Oc2ccc(=O)n(C)n2)nc(N(C)C)n1`, for which the inhibition was 1.86% (inactive).

As for `Nc1nonc1-n1nnc(C(=O)N/N=C/c2ccc(Cl)cc2)c1-c1ccc2c(c1)OCO2`, the inhibition was 3.64% (inactive). Turning to `Cc1cc(NC(=O)CSc2nnc(-c3ccco3)n2N)no1`, the inhibition was 1.38% (inactive).

As for `O=C(NCc1ccccc1CN1CCCC1)c1cccc(S(=O)(=O)Nc2ccc(F)cc2)c1`, the inhibition was 31.6% (active). Take `COCC(C)NC(=O)c1ccc(-n2nc(C(F)(F)F)cc2-c2cccs2)cc1` (stereo not drawn): the inhibition was 35.9% (active). Regarding `Cc1cc(C(=O)N/N=C/c2ccc(O)c([N+](=O)[O-])c2)c(C)n1-c1ccc(F)cc1`, the inhibition is 33.4% (active).

Consider `CN(CC(=O)NCC(c1ccccc1)N1CCCC1)S(=O)(=O)c1ccc(Cl)cc1` (stereo not drawn), for which the inhibition was -2.68% (inactive).

For `O=C(CCCN1C(=O)/C(=C/c2ccccc2)SC1=S)Nc1ccc(O)cc1`, the inhibition was 3.48% (inactive). For `O=C(OCC1O[C@@H](OC(=O)c2cc(O)c(O)c(O)c2)[C@@H](OC(=O)c2cc(O)c(O)c(O)c2)[C@@H](OC(=O)c2cc(O)c(O)c(O)c2)[C@@H]1OC(=O)c1cc(O)c(O)c(O)c1)c1cc(O)c(O)c(O)c1` (stereo partly drawn) the value was 73% (active).

Take `CCN(Cc1ccccc1)C(=O)CSc1nc(C)cc2c1C(=O)OC2`: the inhibition is 7% (inactive). Regarding `O=C(COC(=O)c1ncc(Cl)c(Cl)c1Cl)NCc1ccccc1`, the inhibition is 14.3% (inactive). Turning to `Cc1cc(N2CCCC2)ccc1NC(=O)COc1ccc(Cl)cc1`, the inhibition was 27.4% (active). As for `COc1ccccc1CNC(=O)COn1nnc2ccc(S(=O)(=O)N3CCOCC3)cc21`, the figure is 2.22% (inactive); as for `CCN(CC)S(=O)(=O)c1ccc(N2CCOCC2)c(NC(=O)C2COc3ccccc3O2)c1` (stereo not drawn), 1.62% (inactive); as for `CCOc1ccc(C(C(=O)NCCOC)N(CCOC)C(=O)CCC(=O)Nc2ccccn2)cc1` (stereo not drawn), 5.87% (inactive). For `CC(=O)c1c(C)[nH]c(C(=O)COC(=O)c2cccc(S(=O)(=O)N(C)c3ccccc3)c2)c1C` the value was -1.03% (inactive); for `COc1ccc(C(=O)Nc2cc(C)c(NC(=O)c3ccccc3OC)cn2)cc1`, 2.94% (inactive). As for `Cc1ccc(C)c(NS(=O)(=O)c2ccc(OCC(=O)NCc3cccnc3)cc2)c1`, the figure is 26.4% (active); as for `Cc1ccc(-c2nc(SCC(=O)Nc3ccccc3OC(F)F)c3c(C)c(C(=O)O)sc3n2)cc1`, 1.04% (inactive); as for `COc1ccccc1C(=O)Nc1ccnn1C1CCN(C(=O)C(C)(C)C)CC1`, -0.55% (inactive).

`CN(C(=O)CSc1nnc(-c2ccc3c(c2)OCO3)o1)C1CCS(=O)(=O)C1` (stereo not drawn): the inhibition was -3.28% (inactive). As for `COc1cc(NS(=O)(=O)c2ccc(NC(C)=O)cc2)cc(OC)c1`, the figure is 2.89% (inactive); as for `CCn1c(N)c(Br)c(=O)[nH]c1=O`, 0.06% (inactive). As for `O=C(COC(=O)CNS(=O)(=O)c1ccc(F)c(F)c1F)NC1CCCC1`, the figure is 29.2% (active); as for `CCc1cccc(C)c1NS(=O)(=O)c1c(C)nc2sccn2c1=O`, 1.67% (inactive). `Cc1ccc(S(=O)(=O)NC2CCCCCC2)cc1`: the inhibition was 9.54% (inactive). For `NC(=O)c1c(NC(=O)CSc2nnc(-c3ccco3)n2N)sc2c1CCCC2` the value was 24.9% (active); for `CC1(c2ccc3ccccc3c2)NC(=O)N(CC(N)=O)C1=O` (stereo not drawn), 1.23% (inactive); for `CC(C)NS(=O)(=O)c1ccc(OCC(=O)NC2CCCCCC2)cc1`, 6.56% (inactive). Consider `CCCCCCSc1ccc([C@@H]2[C@@H]3C(=O)N(CC)C(=O)[C@@H]3[C@]3(C(=O)OC)CCCCN23)cc1OC`, for which the inhibition was 26.9% (active). As for `CC(C)C[C@H](NC(=O)N1CCn2c1nc1ccccc12)C(=O)NC1CC1`, the figure is 1.86% (inactive); as for `COc1ccccc1C(CNC(=O)c1cccc(NS(=O)(=O)c2ccc(Br)cc2)c1)N(C)C` (stereo not drawn), 4.01% (inactive); as for `FC(F)(F)c1cccc(Cc2noc(CN3CCC(N4CCCCC4)CC3)n2)c1`, -0.07% (inactive). On to `CCCn1c(N)c(C(=O)CSc2nnc(-c3cccnc3)n2-c2ccc(C)cc2C)c(=O)[nH]c1=O`, for which the inhibition was 4.8% (inactive). For `CCOC(=O)N/N=C/c1cn(Cc2ccccc2Cl)c2ccccc12` the value was 30.1% (active); for `CCCCN1C(=O)/C(=C2/Sc3ccc(Cl)cc3N2CC)SC1=S`, 3.72% (inactive). Regarding `O=C(Cc1ccc(Br)cc1)NCCc1ccccc1`, the inhibition is -2.54% (inactive). Turning to `CC(=O)Nc1ccc(NC(=O)C2CCCN(S(=O)(=O)c3ccc(Cl)cc3)C2)cc1` (stereo not drawn), the inhibition is 0.93% (inactive).

Turning to `O=C1COc2ccc(C(=O)COC(=O)c3cccnc3Cl)cc2N1`, the inhibition was 3.48% (inactive). With `COc1cc(OC)cc(C(=O)NNC(=O)Cc2cccs2)c1`, the inhibition is 19.8% (inactive). Take `O=c1nc2s/c(=C\c3ccco3)c(=O)n2nc1Cc1ccccc1`: the inhibition is 25.7% (active). For `Cc1nc(CNS(=O)(=O)c2cc([N+](=O)[O-])ccc2C)cs1` the value was 1.89% (inactive). As for `CN(C(=O)COC(=O)c1cc(-c2ccco2)nc2ccccc12)C1CCS(=O)(=O)C1` (stereo not drawn), the figure is 30.1% (active).

As for `COc1ccc(-n2nnnc2-c2nc3ccccc3s2)cc1`, the inhibition was -4.42% (inactive).

As to `COc1ccc(CN2C(CC(=O)Nc3cccnc3)c3ccc(C(F)(F)F)cc3S2(=O)=O)cc1` (stereo not drawn), the inhibition was 6.11% (inactive). Regarding `CN(C)/C=N/c1cc(=O)n(C)c(=O)n1CC1CC1`, the inhibition was -0.49% (inactive). As for `CCc1ccc(C(CNc2nc(C(F)(F)F)nc3ccccc23)N(C)C)cc1` (stereo not drawn), the inhibition was -1.56% (inactive).

For the compound `CCSCc1nc(N)nc(NCCc2ccccc2)n1`, the inhibition is 5.83% (inactive).

For the compound `COc1ccc(NCc2nnc(SCc3ccccc3)n2-c2ccc(OC)cc2)cc1`, the inhibition is 2.01% (inactive). Turning to `O=C(NC(=S)Nc1cccc2c(O)cccc12)c1cccc(Br)c1`, the inhibition is 8.85% (inactive). For `COc1ccc(CCOC(=O)CNC(=O)c2ccc(Cl)cc2Cl)cc1` the value was -0.13% (inactive). Regarding `COc1cccc(NC(=O)NCCN2CCCCC2)c1`, the inhibition is 3.86% (inactive). `Cc1cccc(CCNS(=O)(=O)c2ccc3c(c2)NC(=O)CO3)c1`: the inhibition is 9.07% (inactive). Take `Cc1ccc(-n2c(Cc3cccs3)nnc2SCC(=O)OC(C)C)cc1`: the inhibition was 34% (active).

For orientation: inhibition means the drop in the measured response relative to a control, in per cent.
